Reference: the supplement of paper PMC12282887
± gives the standard deviation of the averaged measurements.

Test system: E. coli BW25113 marRABp lux reporter
Assay: promoter activity interaction Z-score (Lux/OD deviation from empty-vector control); higher = stronger promoter induction by the compound
Experimental: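 E. coli BW25113 (wild type or ΔmarA/ΔsoxS/Δrob) carrying pTU175 luxCDABE promoter reporters was grown in LB in 384-well plates at 37°C with each of 94 compounds at 4 two-fold concentrations, in biological duplicates. Luminescence and OD600 were read every 30 min for 12 h and integrated as AUC over 8 h (0-8 h WT, 1-9 h mutants). Lux AUC was divided by OD AUC; the interaction score is the residual of a Huber robust fit of each promoter against the empty-vector control, then Z-transformed per promoter.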

## C[C@@H](O)[C@H]1C(=O)N2C(C(=O)O)=C(SCCNC=N)C[C@H]12 [Imipenem]
0.02 µg/ml, genetic background: wild type
  promoter activity interaction Z-score: 0.316 ± 0.21
0.02 µg/ml, genetic background: ΔmarA
  promoter activity interaction Z-score: 0.592 ± 0.32
0.02 µg/ml, genetic background: Δrob
  promoter activity interaction Z-score: 0.0424 ± 0.11
0.02 µg/ml, genetic background: ΔsoxS
  promoter activity interaction Z-score: 0.106 ± 0.074
0.04 µg/ml, genetic background: wild type
  promoter activity interaction Z-score: 0.381 ± 0.44
0.04 µg/ml, genetic background: ΔmarA
  promoter activity interaction Z-score: 0.269 ± 0.79
0.04 µg/ml, genetic background: Δrob
  promoter activity interaction Z-score: -0.0178 ± 0.16
0.04 µg/ml, genetic background: ΔsoxS
  promoter activity interaction Z-score: 0.0651 ± 0.041
0.079 µg/ml, genetic background: wild type
  promoter activity interaction Z-score: 0.087 ± 0.15
0.079 µg/ml, genetic background: ΔmarA
  promoter activity interaction Z-score: -0.0931 ± 0.047
0.079 µg/ml, genetic background: Δrob
  promoter activity interaction Z-score: 0.0397 ± 0.03
0.079 µg/ml, genetic background: ΔsoxS
  promoter activity interaction Z-score: 0.0374 ± 0.049
0.16 µg/ml, genetic background: wild type
  promoter activity interaction Z-score: 0.129 ± 0.28
0.16 µg/ml, genetic background: ΔmarA
  promoter activity interaction Z-score: -0.0426 ± 0.31
0.16 µg/ml, genetic background: Δrob
  promoter activity interaction Z-score: -0.0898 ± 0.17
0.16 µg/ml, genetic background: ΔsoxS
  promoter activity interaction Z-score: 0.217 ± 0.23

## NCCc1ccc(O)c(O)c1 [Dopamine]
11.9 µg/ml, genetic background: wild type
  promoter activity interaction Z-score: 0.0994 ± 0.32
11.9 µg/ml, genetic background: ΔmarA
  promoter activity interaction Z-score: -0.339 ± 0.18
11.9 µg/ml, genetic background: Δrob
  promoter activity interaction Z-score: -0.285 ± 0.05
11.9 µg/ml, genetic background: ΔsoxS
  promoter activity interaction Z-score: -0.021 ± 0.064
23.7 µg/ml, genetic background: wild type
  promoter activity interaction Z-score: -0.265 ± 0.15
23.7 µg/ml, genetic background: ΔmarA
  promoter activity interaction Z-score: 0.159 ± 0.52
23.7 µg/ml, genetic background: Δrob
  promoter activity interaction Z-score: 0.121 ± 0.22
23.7 µg/ml, genetic background: ΔsoxS
  promoter activity interaction Z-score: -0.3 ± 0.046
47.4 µg/ml, genetic background: wild type
  promoter activity interaction Z-score: 0.113 ± 0.12
47.4 µg/ml, genetic background: ΔmarA
  promoter activity interaction Z-score: -0.369 ± 0.073
47.4 µg/ml, genetic background: Δrob
  promoter activity interaction Z-score: -0.155 ± 0.3
47.4 µg/ml, genetic background: ΔsoxS
  promoter activity interaction Z-score: -0.126 ± 0.099
94.8 µg/ml, genetic background: wild type
  promoter activity interaction Z-score: -0.305 ± 0.37
94.8 µg/ml, genetic background: ΔmarA
  promoter activity interaction Z-score: 0.217 ± 1.1
94.8 µg/ml, genetic background: Δrob
  promoter activity interaction Z-score: -0.642 ± 0.091
94.8 µg/ml, genetic background: ΔsoxS
  promoter activity interaction Z-score: -0.61 ± 0.21

## O=C(O)c1ccccc1O [Salicylate]
17.3 µg/ml, genetic background: wild type
  promoter activity interaction Z-score: 0.135 ± 0.01
17.3 µg/ml, genetic background: ΔmarA
  promoter activity interaction Z-score: 0.0581 ± 0.22
17.3 µg/ml, genetic background: Δrob
  promoter activity interaction Z-score: 0.184 ± 0.16
17.3 µg/ml, genetic background: ΔsoxS
  promoter activity interaction Z-score: -0.0106 ± 0.075
34.5 µg/ml, genetic background: wild type
  promoter activity interaction Z-score: 0.214 ± 0.13
34.5 µg/ml, genetic background: ΔmarA
  promoter activity interaction Z-score: 0.401 ± 0.26
34.5 µg/ml, genetic background: Δrob
  promoter activity interaction Z-score: 0.526 ± 0.052
34.5 µg/ml, genetic background: ΔsoxS
  promoter activity interaction Z-score: 0.404 ± 0.12
69.1 µg/ml, genetic background: wild type
  promoter activity interaction Z-score: 0.771 ± 0.2
69.1 µg/ml, genetic background: ΔmarA
  promoter activity interaction Z-score: 0.666 ± 0.1
69.1 µg/ml, genetic background: Δrob
  promoter activity interaction Z-score: 0.852 ± 0.25
69.1 µg/ml, genetic background: ΔsoxS
  promoter activity interaction Z-score: 0.352 ± 0.1
138.1 µg/ml, genetic background: wild type
  promoter activity interaction Z-score: 7.4 ± 0.11
138.1 µg/ml, genetic background: ΔmarA
  promoter activity interaction Z-score: 8.571 ± 0.071
138.1 µg/ml, genetic background: Δrob
  promoter activity interaction Z-score: 6.24 ± 1.4
138.1 µg/ml, genetic background: ΔsoxS
  promoter activity interaction Z-score: 6.09 ± 1.6
